# Measurements taken from PubChem BioAssay (EPA / NIEHS).
# Records with an inconclusive call do not appear. Calls of active or inactive are those of the source. How the source made its calls, unless noted: active means hit-call score of the fitted dose curve at least 0.9, where 1 is the maximum; inconclusive means response in the unintended direction; inactive means score below 0.9.
# Experiments:
# [1] = molecular target: Androgen receptor (Homo sapiens) (UniProt P10275); assay: ATG_AR_TRANS: Attagene TRANS-FACTORIAL HepG2 Assay for human Androgen Receptor (AR) (AID 2282973); conditions: HepG2 Attagene TRANS-FACTORIAL AR reporter transcription
# Androgen receptor (Homo sapiens), sequence (P10275 whole entry, looked up, the tested form may be a part): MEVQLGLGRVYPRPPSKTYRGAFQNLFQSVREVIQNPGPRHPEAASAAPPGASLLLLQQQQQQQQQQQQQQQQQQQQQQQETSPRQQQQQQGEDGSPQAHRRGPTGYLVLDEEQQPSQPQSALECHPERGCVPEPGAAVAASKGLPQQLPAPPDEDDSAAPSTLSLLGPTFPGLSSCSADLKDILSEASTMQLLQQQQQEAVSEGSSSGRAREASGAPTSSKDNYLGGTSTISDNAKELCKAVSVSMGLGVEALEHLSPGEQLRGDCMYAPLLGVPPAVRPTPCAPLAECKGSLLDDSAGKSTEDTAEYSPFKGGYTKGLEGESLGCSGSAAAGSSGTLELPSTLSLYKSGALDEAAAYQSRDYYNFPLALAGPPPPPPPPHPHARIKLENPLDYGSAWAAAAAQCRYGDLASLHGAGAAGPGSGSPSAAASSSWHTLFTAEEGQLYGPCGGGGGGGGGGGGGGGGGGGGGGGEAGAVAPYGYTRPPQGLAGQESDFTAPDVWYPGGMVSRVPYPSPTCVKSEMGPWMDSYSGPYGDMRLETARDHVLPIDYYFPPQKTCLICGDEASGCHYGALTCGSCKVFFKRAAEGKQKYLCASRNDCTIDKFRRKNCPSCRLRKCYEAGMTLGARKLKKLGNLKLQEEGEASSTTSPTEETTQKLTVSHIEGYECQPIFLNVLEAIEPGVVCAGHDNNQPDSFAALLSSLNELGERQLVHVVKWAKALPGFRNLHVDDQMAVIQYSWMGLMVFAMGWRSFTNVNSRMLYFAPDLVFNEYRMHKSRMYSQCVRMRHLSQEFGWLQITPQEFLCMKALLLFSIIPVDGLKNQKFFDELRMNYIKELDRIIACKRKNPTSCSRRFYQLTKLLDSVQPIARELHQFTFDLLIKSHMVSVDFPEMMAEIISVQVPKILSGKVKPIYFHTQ
# How it was run: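 HepG2 cells transiently transfected with multiplexed GAL4-UAS reporter units and chimeric NR-Gal4 fusion; 24 h compound exposure. Reporter mRNA measured by RT-PCR, 6-FAM labelling, HpaI digestion and capillary electrophoresis; gain-of-signal fitted relative to DMSO baseline.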
# [2] = Tanguay_ZF_120hpf_MUSC: Oregon State University Tanguay Lab 120 Hour Post-fertilization zebrafish Assay for Muscle Malformation (AID 2284401; active means hit-call score of the fitted dose curve at least 0.9, where 1 is the maximum; inactive means score below 0.9)
# How it was run: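 Dechorionated Tropical 5D wild-type zebrafish embryos exposed statically from 6 to 120 hpf at 28C, one per well, in 0.64% DMSO. Muscle malformation scored present/absent by brightfield microscopy at 120 hpf, fitted against DMSO.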
# [3] = molecular target: Norway rat Vesicular Monoamine Transporter (VMAT2), neurotransmitter transporter, Slc18a2 (gene 25549) (UniProt Q01827); assay: NVS_TR_rVMAT2: NovaScreen (NVS) Transporter Assay for Norway rat Vesicular Monoamine Transporter (VMAT2), neurotransmitter transporter (AID 2283376);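 further: actives lower the bound radioligand signal below the DMSO level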
# Norway rat Vesicular Monoamine Transporter (VMAT2), neurotransmitter transporter, Slc18a2 (gene 25549), sequence (Q01827 whole entry, looked up): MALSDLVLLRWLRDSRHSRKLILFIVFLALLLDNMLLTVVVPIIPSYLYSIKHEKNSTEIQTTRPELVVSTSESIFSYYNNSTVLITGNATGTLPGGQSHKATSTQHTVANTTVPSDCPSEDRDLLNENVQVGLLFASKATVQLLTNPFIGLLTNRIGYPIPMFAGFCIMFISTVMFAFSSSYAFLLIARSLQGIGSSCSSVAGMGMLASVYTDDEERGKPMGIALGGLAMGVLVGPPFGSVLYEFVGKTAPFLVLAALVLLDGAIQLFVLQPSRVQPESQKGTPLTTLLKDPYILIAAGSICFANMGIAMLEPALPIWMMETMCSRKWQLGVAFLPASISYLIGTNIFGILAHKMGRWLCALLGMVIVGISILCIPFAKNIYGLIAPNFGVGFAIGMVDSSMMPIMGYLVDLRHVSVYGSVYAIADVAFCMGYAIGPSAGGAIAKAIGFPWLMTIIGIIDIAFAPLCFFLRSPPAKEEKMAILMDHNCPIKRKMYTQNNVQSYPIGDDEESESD
# How it was run: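 Tissue: rat forebrain extract. Format: competitive radioligand binding, cell-free. Timepoint: 1 h. Readout: filter radiodetection/scintillation. Screen: 25 uM in duplicate, then concentration series for actives. Baseline: DMSO.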
# [4] = molecular target: Voltage-dependent N-type calcium channel subunit alpha-1B (Rattus norvegicus) (UniProt Q02294); assay: NVS_IC_rCaChN: NovaScreen (NVS) Ion Channel Assay for rat Calcium Channel, Type N (CaChN) (AID 2283317)
# [5] = molecular target: rat Oxytocin Receptor (OXT), Oxtr (gene 25342) (UniProt P70536); assay: NVS_GPCR_rOXT: NovaScreen (NVS) G Protein-Coupled Receptor Assay for rat Oxytocin Receptor (OXT) (AID 2283330)
# rat Oxytocin Receptor (OXT), Oxtr (gene 25342), sequence (P70536 whole entry, looked up): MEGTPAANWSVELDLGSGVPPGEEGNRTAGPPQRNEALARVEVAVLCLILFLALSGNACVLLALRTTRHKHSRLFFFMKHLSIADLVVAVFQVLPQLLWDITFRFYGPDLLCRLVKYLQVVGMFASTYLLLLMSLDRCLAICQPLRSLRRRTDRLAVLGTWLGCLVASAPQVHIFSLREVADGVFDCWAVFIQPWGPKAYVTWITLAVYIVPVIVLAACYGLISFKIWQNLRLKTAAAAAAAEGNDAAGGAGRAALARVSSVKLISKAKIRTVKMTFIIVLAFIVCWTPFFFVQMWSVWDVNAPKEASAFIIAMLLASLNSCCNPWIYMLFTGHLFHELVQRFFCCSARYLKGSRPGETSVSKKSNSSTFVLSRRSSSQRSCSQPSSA
# How it was run: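 Radioligand displacement on rat uterine membranes, 1 h incubation, filter-based scintillation counting. Chemicals were screened in duplicate at 25 uM, and those passing threshold were retested in concentration-response up to 50 uM. Loss of binding was fitted versus DMSO.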
# [6] = ATG_M_32_XSP2: Attagene TRANS-FACTORIAL Multi-Species (XSP2) HepG2 Assay for M19 Transcription Factor (Internal Marker) (AID 2283826)
# How it was run: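 HepG2 cells transiently transfected with GAL4-UAS reporter transcription units, dosed with compound for 24 h in presence of 3 nM 6-alpha-fluorotestosterone and 1.5 nM norgestrel; reporter mRNA quantified by RT-PCR, FAM labelling, HpaI digestion and capillary electrophoresis.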
# [7] = molecular target: Bile acid receptor (Homo sapiens) (UniProt Q96RI1); assay: NVS_NR_hFXR_Agonist: NovaScreen (NVS) Nuclear Receptor Binding Assay for human Farnesoid X Receptor Agonism (FXR) (AID 2283347)
# Bile acid receptor (Homo sapiens), sequence (Q96RI1 whole entry, looked up): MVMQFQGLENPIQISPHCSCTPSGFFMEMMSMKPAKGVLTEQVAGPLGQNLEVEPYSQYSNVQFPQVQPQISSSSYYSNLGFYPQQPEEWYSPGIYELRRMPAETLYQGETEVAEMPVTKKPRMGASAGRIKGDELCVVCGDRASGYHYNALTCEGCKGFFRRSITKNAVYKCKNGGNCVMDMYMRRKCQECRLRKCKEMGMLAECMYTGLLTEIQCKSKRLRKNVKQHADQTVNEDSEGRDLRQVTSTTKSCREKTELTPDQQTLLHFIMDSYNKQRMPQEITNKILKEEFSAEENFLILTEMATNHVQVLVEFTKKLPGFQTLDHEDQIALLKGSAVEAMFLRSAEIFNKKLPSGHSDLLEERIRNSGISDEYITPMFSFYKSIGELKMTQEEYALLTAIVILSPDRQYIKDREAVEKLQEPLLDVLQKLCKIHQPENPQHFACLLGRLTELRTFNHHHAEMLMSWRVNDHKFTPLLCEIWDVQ
# How it was run: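 Cell-free TR-FRET binding assay with extracted human FXR protein, agonist format, read 1 h after dosing. Primary screen at 25 uM single concentration in duplicate, actives retested in concentration series; gain of signal versus DMSO.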
# [8] = molecular target: bovine Gamma-Aminobutyric Acid Type A Receptor BDZ, alpha 1 site (GABARa1), GABRA1 (gene 780973) (UniProt P08219); assay: NVS_LGIC_bGABARa1: NovaScreen (NVS) Ligand-Gated Ion Channel Assay for bovine Gamma-Aminobutyric Acid Type A Receptor BDZ, alpha 1 site (GABARa1) (AID 2283321)
# bovine Gamma-Aminobutyric Acid Type A Receptor BDZ, alpha 1 site (GABARa1), GABRA1 (gene 780973), sequence (P08219 whole entry, looked up): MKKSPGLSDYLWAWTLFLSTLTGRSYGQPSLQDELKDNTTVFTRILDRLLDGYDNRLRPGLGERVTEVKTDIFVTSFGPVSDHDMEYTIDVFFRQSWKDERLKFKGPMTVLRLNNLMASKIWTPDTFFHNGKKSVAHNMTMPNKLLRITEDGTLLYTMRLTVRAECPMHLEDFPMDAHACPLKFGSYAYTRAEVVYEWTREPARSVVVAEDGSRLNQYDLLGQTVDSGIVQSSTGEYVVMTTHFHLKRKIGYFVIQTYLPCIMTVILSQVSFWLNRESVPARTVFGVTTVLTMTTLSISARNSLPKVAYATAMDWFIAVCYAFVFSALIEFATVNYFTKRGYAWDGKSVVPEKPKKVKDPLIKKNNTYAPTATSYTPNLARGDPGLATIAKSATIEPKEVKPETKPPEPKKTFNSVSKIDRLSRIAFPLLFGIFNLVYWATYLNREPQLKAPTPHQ
# How it was run: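 Radioligand competition binding on bovine cortical membranes, 0.75 h, filter-based scintillation counting. Primary single concentration 25 uM in duplicate; actives rerun in concentration-response to 50 uM max. Loss of signal fitted versus DMSO.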
compound,measurement,setting,value
NCC(F)(F)C(F)(F)C(F)(F)C(F)(F)F,outcome,[1],inactive
same,outcome,[2],inactive
FC(F)C(F)(F)COCC1CO1 (stereo unspecified),outcome,[1],inactive
same,outcome,[2],inactive
C=CC(=O)OCC(F)(F)C(F)(F)C(F)(F)C(F)(F)C(F)(F)C(F)(F)C(F)(F)C(F)F,outcome,[1],inactive
same,outcome,[2],inactive
O=C(O)CCC(F)(F)C(F)(F)C(F)(F)C(F)(F)C(F)(F)C(F)(F)C(F)(F)F,outcome,[1],inactive
same,outcome,[2],inactive
C=CC(F)(F)C(F)(F)C(F)(F)C(F)(F)C(F)(F)C(F)(F)C(F)(F)C(F)(F)F,outcome,[1],inactive
same,outcome,[2],inactive
CCO[Si](CCC(F)(F)C(F)(F)C(F)(F)C(F)(F)C(F)(F)C(F)(F)F)(OCC)OCC,outcome,[1],inactive
same,outcome,[2],inactive
OC(O)C(F)(F)C(F)(F)F,outcome,[1],inactive
same,outcome,[2],inactive
NC(O)(C(F)(F)F)C(F)(F)F,outcome,[1],inactive
same,outcome,[2],inactive
CC1=C(C)S(=O)(=O)CCS1(=O)=O,outcome,[1],inactive
same,outcome,[3],inactive
OCCCC(F)(F)C(F)(F)C(F)(F)C(F)(F)C(F)(F)C(F)(F)C(F)(F)C(F)(F)F,outcome,[1],inactive
same,outcome,[2],inactive
O=S(=O)(O)CCC(F)(F)C(F)(F)C(F)(F)C(F)(F)C(F)(F)C(F)(F)C(F)(F)C(F)(F)F,outcome,[1],inactive
same,outcome,[2],inactive
Cc1cnccn1,outcome,[1],inactive
same,outcome,[3],inactive
O=C(CC(=O)C(F)(F)C(F)(F)C(F)(F)F)c1cccs1,outcome,[1],inactive
same,outcome,[2],inactive
O=C(O)C(F)(F)C(F)(F)C(F)(F)F,outcome,[1],inactive
same,outcome,[2],inactive
FC(F)(F)C(F)(F)C(F)(F)N(C(F)(F)C(F)(F)C(F)(F)F)C(F)(F)C(F)(F)C(F)(F)F,outcome,[1],inactive
same,outcome,[2],inactive
O=P(O)(O)CCC(F)(F)C(F)(F)C(F)(F)C(F)(F)C(F)(F)C(F)(F)C(F)(F)C(F)(F)F,outcome,[1],inactive
same,outcome,[2],inactive
COC(F)(C(F)F)C(F)(F)F (stereo unspecified),outcome,[1],inactive
same,outcome,[2],inactive
C=CC(=O)OCCC(F)(F)C(F)(F)C(F)(F)C(F)(F)F,outcome,[1],inactive
same,outcome,[2],inactive
COCCOC[C@H](CC1(C(=O)NC2CCC(C(=O)O)CC2)CCCC1)C(=O)Oc1ccc2c(c1)CCC2 (stereo partly specified),outcome,[1],inactive
same,outcome,[4],inactive
same,outcome,[5],inactive
C[Si](C)(C)C(F)(F)C(F)(F)C(F)(F)F,outcome,[1],inactive
same,outcome,[2],inactive
C=C1C[C@H]2[C@@H]3C=C(C)C4=CC(=O)CC[C@]4(C)[C@H]3CC[C@]2(C)[C@@]1(OC(C)=O)C(C)=O,outcome,[1],inactive
same,outcome,[6],inactive
O=C(O)C(F)(F)C(F)(F)C(F)(F)OC(F)(C(F)(F)F)C(F)(F)F,outcome,[1],inactive
same,outcome,[2],inactive
O=C(O)C=C(C(F)(F)F)C(F)(F)F,outcome,[1],inactive
same,outcome,[2],inactive
N=C(N)C(F)(F)C(F)(F)C(F)(F)C(F)(F)C(F)(F)C(F)(F)C(F)(F)F,outcome,[1],inactive
same,outcome,[2],inactive
CNS(=O)(=O)C(F)(F)C(F)(F)C(F)(F)C(F)(F)C(F)(F)C(F)(F)C(F)(F)C(F)(F)F,outcome,[1],inactive
same,outcome,[2],inactive
OCC(F)(F)C(F)(F)C(F)(F)CO,outcome,[1],inactive
same,outcome,[2],inactive
c1ccc2c(c1)ccc1ccccc12,outcome,[1],inactive
same,outcome,[6],inactive
CC(C)OC(=O)C(C)(C)Oc1ccc(C(=O)c2ccc(Cl)cc2)cc1,outcome,[1],inactive
same,AC50,[7],25 µM (active)
O=C1CCC(=O)N1,outcome,[1],inactive
same,outcome,[3],inactive
FC(F)(F)C(F)(F)C(F)(F)C(F)(F)C(F)(F)C(F)(F)C(F)(F)Br,outcome,[1],inactive
same,outcome,[2],inactive
FC(F)(F)C(F)(F)C(F)(F)C(F)(F)C(F)(F)C(F)(F)CC1CO1 (stereo unspecified),outcome,[1],inactive
same,outcome,[2],inactive
CN1CCN(C)CC1,outcome,[1],inactive
same,outcome,[3],inactive
OCC(F)(F)C(F)(F)C(F)(F)C(F)(F)C(F)(F)C(F)F,outcome,[1],inactive
same,outcome,[2],inactive
CC(=O)S[C@@H]1CC2=CC(=O)CC[C@]2(C)[C@H]2CC[C@@]3(C)[C@@H](CC[C@@]34CCC(=O)O4)[C@H]12,outcome,[1],inactive
same,outcome,[3],inactive
CCSC(=O)N(CC(C)C)CC(C)C,outcome,[1],inactive
same,outcome,[8],inactive
O=S(=O)(OCC(F)F)C(F)(F)F,outcome,[1],inactive
same,outcome,[2],inactive
CCCCCCCCC(F)(F)C(F)(F)C(F)(F)C(F)(F)C(F)(F)C(F)(F)F,outcome,[1],inactive
same,outcome,[2],inactive
CCOC(=O)CC(=O)C(F)(F)C(F)(F)F,outcome,[1],inactive
same,outcome,[2],inactive
C=CCc1cc(S(=O)(=O)c2ccc(O)c(CC=C)c2)ccc1O,outcome,[1],inactive
same,outcome,[6],inactive
O=P(O)(O)CCC(F)(F)C(F)(F)C(F)(F)C(F)(F)C(F)(F)C(F)(F)F,outcome,[1],inactive
same,outcome,[2],inactive
